Data taken from PubChem BioAssay AID1159580 (chemical genetic matrix, 2015).
Screen size: about 5,500 compounds; about 2,000 (36%) were called active. Inconclusive results (about 18%) are left out. Cut-off read from the data, not from the text of the source: active = normalized growth mostly below about 0.91 (no sharp cut-off); inconclusive = no clear call, values can overlap the other calls; inactive = mostly above about 0.92. The list shows a part of the results.

Test: chemical genetic growth profiling, strain panel (AID 1159580);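 note: tested at 20 µM; growth read once vehicle control cultures reached saturation at 30 °C; 1 = growth at the plate median or of vehicle wells; lower values mean less growth of the strain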
Conditions: S. cerevisiae deletion strains, growth OD

Measured: normalized growth

COc1c(-c2coc3cc4c(cc3c2=O)CC(OC(C)=O)C(C)(C)O4)ccc2c1C=CC(C)(C)O2 (stereo not given)
inactive: locus YAL021C, strain ccr4, stronger effect = lower value 1.01 | locus YAL026C, strain drs2, stronger effect = lower value 1.04 | locus YAL030W, strain snc1, stronger effect = lower value 1.03 | locus YBL061C, strain skt5, stronger effect = lower value 1.02 | locus YBR009C, strain hhf1, stronger effect = lower value 1.02 | locus YBR023C, strain chs3, stronger effect = lower value 1.03 | locus YBR171W, strain sec66, stronger effect = lower value 1.05 | locus YBR231C, strain swc5, stronger effect = lower value 1.05 | locus YBR279W, strain paf1, stronger effect = lower value 1.03 | locus YCL011C, strain gbp2, stronger effect = lower value 1.04 | locus YCL016C, strain dcc1, stronger effect = lower value 1.03 | locus YCL061C, strain MRC1, stronger effect = lower value 1.03 | locus YCL069W, strain vba3, stronger effect = lower value 1.04 | locus YCR088W, strain abp1, stronger effect = lower value 1.04 | locus YDL005C, strain med2, stronger effect = lower value 1.04 | locus YDL040C, strain nat1, stronger effect = lower value 1.03 | locus YDR001C, strain nth1, stronger effect = lower value 1.03 | locus YDR069C, strain doa4, stronger effect = lower value 1.03 | locus YDR137W, strain rgp1, stronger effect = lower value 1.08 | locus YDR159W, strain sac3, stronger effect = lower value 1.05 | locus YDR195W, strain ref2 1.05 | locus YDR297W, strain sur2, stronger effect = lower value 1.03 | locus YDR334W, strain swr1, stronger effect = lower value 1.03 | locus YDR335W, strain msn5, stronger effect = lower value 1.03 | locus YDR392W, strain spt3, stronger effect = lower value 0.945 | locus YEL003W, strain gim4, stronger effect = lower value 1.03 | locus YEL037C, strain rad23, stronger effect = lower value 1.02 | locus YEL061C, strain CIN8 (second series), stronger effect = lower value 1.04 | locus YER015W, strain faa2, stronger effect = lower value 1.03 | locus YER016W, strain bim1, stronger effect = lower value 1.03 | locus YER111C, strain swi4, stronger effect = lower value 1.02 | locus YER155C, strain BEM2 (second series), stronger effect = lower value 1.03 | locus YFR010W, strain ubp6, stronger effect = lower value 1.03 | locus YGL167C, strain pmr1, stronger effect = lower value 1.03 | locus YGL173C, strain kem1, stronger effect = lower value 1.03 | locus YGL227W, strain vid30, stronger effect = lower value 1.04 | locus YGL240W, strain doc1, stronger effect = lower value 1.03 | locus YGL253W, strain hxk2, stronger effect = lower value 1.04 | locus YHR013C, strain ard1, stronger effect = lower value 1.03 | locus YHR027C, strain rpn1, stronger effect = lower value 1.02 | locus YHR030C, strain SLT2, stronger effect = lower value 0.961 | locus YHR079C, strain IRE1, stronger effect = lower value 0.947 | locus YHR142W, strain chs7, stronger effect = lower value 1.05 | locus YJL092W, strain hpr5, stronger effect = lower value 1.04 | locus YJL095W, strain BCK1 (second series), stronger effect = lower value 1.03 | locus YJL095W, strain BCK1, stronger effect = lower value 0.973 | locus YJL115W, strain asf1, stronger effect = lower value 1.04 | locus YJL129C, strain trk1, stronger effect = lower value 1.06 | locus YJL154C, strain vps35, stronger effect = lower value 1.03 | locus YJL164C, strain tpk1, stronger effect = lower value 1.03 | locus YJL166W, strain qcr8, stronger effect = lower value 1.03 | locus YJL187C, strain SWE1, stronger effect = lower value 1.02 | locus YJR066W, strain TOR1, stronger effect = lower value 0.973 | locus YKL160W, strain elf1, stronger effect = lower value 1.04 | locus YKR026C, strain gcn3, stronger effect = lower value 1.04 | locus YKR091W, strain srl3, stronger effect = lower value 1.02 | locus YLL001W, strain dnm1, stronger effect = lower value 1.03 | locus YLL026W, stronger effect = lower value 1.02 | locus YLL041C, strain sdh2, stronger effect = lower value 1.02 | locus YLR027C, strain aat2, stronger effect = lower value 1.03 | locus YLR113W, strain HOG1, stronger effect = lower value 0.934 | locus YLR221C, strain rsa3, stronger effect = lower value 1.03 | locus YLR258W, strain gsy2, stronger effect = lower value 1.03 | locus YLR262C, strain YPT6 (second series), stronger effect = lower value 1.07 | locus YLR320W, strain mms22, stronger effect = lower value 1.03 | locus YLR342W, strain FKS1, stronger effect = lower value 1.03 | locus YLR357W, strain rsc2, stronger effect = lower value 1.04 | locus YLR370C, strain arc18, stronger effect = lower value 1.03 | locus YLR384C, strain iki3, stronger effect = lower value 1.02 | locus YML120C, strain ndi1, stronger effect = lower value 1.03 | locus YMR058W, strain fet3, stronger effect = lower value 1.04 | locus YMR125W, strain sto1, stronger effect = lower value 1.03 | locus YMR129W, stronger effect = lower value 1.03 | locus YMR205C, strain PFK2, stronger effect = lower value 1.04 | locus YMR231W, strain pep5, stronger effect = lower value 1.03 | locus YNL071W, strain lat1, stronger effect = lower value 1.03 | locus YNL183C, strain NPR1, stronger effect = lower value 0.925 | locus YNL209W, strain ssb2, stronger effect = lower value 1.03 | locus YNL248C, strain rpa49, stronger effect = lower value 1.03 | locus YNL322C, strain KRE1 (second series), stronger effect = lower value 1.02 | locus YNR049C, strain mso1, stronger effect = lower value 1.03 | locus YOR001W, strain rrp6, stronger effect = lower value 1.02 | locus YOR070C, strain gyp1, stronger effect = lower value 1.02 | locus YOR080W, strain dia2, stronger effect = lower value 1.02 | locus YOR083W, strain WHI5, stronger effect = lower value 1.03 | locus YOR106W, strain vam3, stronger effect = lower value 1.06 | locus YOR231W, strain MKK1, stronger effect = lower value 0.957 | locus YOR265W, strain rbl2, stronger effect = lower value 1.02 | locus YOR270C, strain vph1, stronger effect = lower value 1.03 | locus YOR290C, strain snf2, stronger effect = lower value 0.999 | locus YPL051W, strain arl3, stronger effect = lower value 1.03 | locus YPL078C, strain atp4, stronger effect = lower value 1.04 | locus YPL106C, strain sse1, stronger effect = lower value 1.05 | locus YPL240C, strain hsp82, stronger effect = lower value 1.02 | locus YPL256C, strain CLN2, stronger effect = lower value 0.958
